PubChem BioAssay (NCATS)
“And” between values parts separate entries of the source, which are not always exact repeats. Equal entries are not always repeated. Records with an inconclusive call do not appear. Entries that show only a call come without a potency. Values without a mark were called inactive. The source made the active and inactive calls. The call rests on the fitted dose curve; in most records, active means well fitted curve in the direction sought with a large enough effect; inconclusive means small, poorly fitted or top-dose-only effect, or another doubt; inactive means no such curve, though single readings can be large; an effect the other way counts as inactive or inconclusive.

Experiments:
CRL-7250 = normal cell line; assay: Cytotoxic Profiling of Annotated Libraries Using Quantitative High-Throughput Screening (AID 1296008); settings: Five cell lines viability, CellTiter-Glo ATP luminescence, 48-72 h; max response: active compounds read low; further: nearly all actives have a fitted effect of over 60% in size; further: potency means the concentration at half of the fitted maximal effect
How it was run: (§1)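 Cytotoxicity was measured as CellTiter-Glo ATP luminescence, read after 10 min at room temperature. Compound treatment of the cells lasted 48 or 72 hr at 37 degrees Celsius in a qHTS format.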

HaCat [1] = assay: as above; settings: Five cell lines viability, CellTiter-Glo ATP luminescence, 48-72 h; max response: active compounds read low
How it was run: as §1

KB-3-1 = assay: as above; settings: Five cell lines viability, CellTiter-Glo ATP luminescence, 48-72 h; max response: active compounds read low
How it was run: as §1

NIH3T3 [2] = assay: as above; settings: Five cell lines viability, CellTiter-Glo ATP luminescence, 48-72 h; max response: active compounds read low
How it was run: as §1

HACAT [3] = assay: qHTS assay to identify novel small-molecules to repurpose for Merkel cell carcinoma treatment (AID 1296009); settings: MCC and control cell lines, CellTiter-Glo viability, 72 h; at 44.8 µM (top of the series) unless noted; further: nearly all actives have a fitted effect of over 60% in size
How it was run: (§2)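 72 hr, 37 degree celsius; NPC 8-pt / MIPE 11-pt dose response; compound pinned in DMSO; CellTiter-Glo, 10 min RT, luminescence; normalized to no-cell and DMSO controls.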

MCC-13 = assay: as above; settings: MCC and control cell lines, CellTiter-Glo viability, 72 h; series mostly up to 46 µM
How it was run: as §2

MCC-26 = assay: as above; settings: MCC and control cell lines, CellTiter-Glo viability, 72 h; series mostly up to 46 µM
How it was run: as §2

MKL-1 = assay: as above; settings: MCC and control cell lines, CellTiter-Glo viability, 72 h; series mostly up to 46 µM
How it was run: as §2

MKL-2 = assay: as above; settings: MCC and control cell lines, CellTiter-Glo viability, 72 h; series mostly up to 46 µM
How it was run: as §2

NIH3T3 [4] = assay: as above; settings: MCC and control cell lines, CellTiter-Glo viability, 72 h; series mostly up to 44.8 µM
How it was run: as §2

UISO = assay: as above; settings: MCC and control cell lines, CellTiter-Glo viability, 72 h; series mostly up to 46 µM
How it was run: as §2

WaGa = assay: as above; settings: MCC and control cell lines, CellTiter-Glo viability, 72 h; series mostly up to 46 µM
How it was run: as §2

C33A = assay: Primary qHTS to identify gynecologic anti-cancer compounds using libraries of approved drugs and bioactive compounds (AID 1345084); settings: Gynecologic cancer cell panel viability, ATPlite luminescence, 48 h; series mostly up to 57.5 µM; further: nearly all actives have a fitted effect of over 55% in size
How it was run: (§3)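 Cytotoxicity screen measuring ATP content by luciferase luminescence. Each compound is applied at five concentrations for 48 h at 37 C with 5% CO2.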

CAOV3 = assay: as above; settings: Gynecologic cancer cell panel viability, ATPlite luminescence, 48 h; series mostly up to 57.5 µM
How it was run: as §3

CASKI = assay: as above; settings: Gynecologic cancer cell panel viability, ATPlite luminescence, 48 h; series mostly up to 57.5 µM
How it was run: as §3

Compound | max response (CRL-7250) | max response (HaCat [1]) [%] | outcome (HaCat [1]) | max response (KB-3-1) | max response (NIH3T3 [2]) [%] | outcome (NIH3T3 [2]) | outcome (HACAT [3]) | Potency (MCC-13) | Potency (MCC-26) | Potency (MKL-1) | Potency (MKL-2) | Potency (NIH3T3 [4]) | Potency (UISO) | Potency (WaGa) | Potency (C33A) | Potency (CAOV3) | Potency (CASKI) | outcome (CRL-7250) | outcome (KB-3-1) | Potency (NIH3T3 [2])
Cc1nc2c([nH]1)CCN(C(=O)c1ccc(NC(=O)c3ccccc3-c3ccccc3)cc1)c1ccccc1-2 | 1.7% and 3.01% | -0.498 | inactive | 0.364% and -8.3% | 4.2 | inactive | inactive | inactive | inactive | inactive | inactive | inactive | inactive | inactive | inactive | inactive | inactive |  |  | 
CCOC(=O)c1c(CSc2ccccc2)n(C)c2cc(Br)c(O)c(CN(C)C)c12 |  |  | inactive | -17.1% | -4.48 |  | inactive | inactive | inactive | inactive | inactive |  | inactive | inactive |  |  |  | inactive |  | 
CN(C)c1ccccc1CN1CCCN(Cc2ccccc2N(C)C)C1c1ccncc1 |  |  | inactive |  | -1.17 |  | inactive | inactive | inactive | inactive | inactive |  | inactive | inactive |  |  |  | inactive | inactive | 
CCCCCCOC(=O)N=C(N)c1ccc(NCc2nc3cc(C(=O)N(CCC(=O)OCC)c4ccccn4)ccc3n2C)cc1 | -14.3% |  | inactive | 5.67% | 3.96 |  | inactive | inactive | inactive |  | inactive |  | inactive | inactive |  |  |  |  |  | 
CNC(=O)c1ccc2c(C(=Nc3cccc(CN(C)C)c3)c3ccccc3)c(O)[nH]c2c1 | -0.775% and -15% | 0.629 | inactive |  |  |  | inactive | inactive | inactive | inactive |  |  | inactive | inactive | inactive | inactive | inactive |  | inactive | 16.6 µM (active) and 8.2 µM (active)
CNC(=O)c1cc(COc2nnc(Nc3ccc(Cl)cc3)c3ccoc23)ccn1 | -22.5% | 1.3 |  | -2.71% | -16.8 |  |  | inactive | inactive | inactive | inactive |  |  | inactive |  |  |  |  |  | 
O=C1CCCC(=O)C1C(=O)c1ccc(C(F)(F)F)cc1[N+](=O)[O-] | -12.8% |  |  | 8.25% | -10 |  |  | inactive | inactive | inactive | inactive |  | inactive | inactive |  |  |  |  |  | 
COc1ccc(CCN(C)CCCOc2ccc(S(=O)(=O)c3[nH]c4ccccc4c3C(C)C)cc2)cc1OC |  | -8.82 |  | 5.18% |  |  |  | inactive | inactive |  |  |  |  |  |  |  |  | inactive |  | 
O=C(Nc1cccc(C(F)(F)F)c1)Nc1cc(S(=O)(=O)NC2CC2)ccc1-c1ccsc1 | -35.6% | -22.2 |  |  | -27 |  |  | inactive | inactive | inactive | inactive |  | inactive | inactive | inactive | inactive | inactive |  |  | 
OC[C@H]1O[C@@H](OCCc2ccc(O)cc2)[C@H](O)[C@@H](O)[C@H]1O | -2.13% | -11.4 |  | -11.7% | 2.07 |  |  | inactive | inactive | inactive | inactive |  | inactive | inactive | inactive | inactive | inactive |  |  | 
CCC(=C(c1ccc(O)cc1)c1ccc(OCCNC)cc1)c1ccccc1 | -6.43% | -11.9 |  |  |  |  |  | inactive | inactive | inactive | inactive |  | inactive | inactive |  |  |  |  |  | 
CCC(=O)OCC(=O)[C@@]1(OC(=O)CC)[C@@H](C)C[C@@H]2[C@H]3CCC4=CC(=O)C=C[C@]4(C)[C@@]3(F)[C@@H](O)C[C@@]21C | -3.82% | -0.0521 |  |  | 0.981 |  |  | inactive | inactive | inactive |  |  | inactive | inactive |  |  |  |  | inactive | 
CO[C@H]1/C=C\O[C@@]2(C)Oc3c(C)c(O)c4c(O)c(c5c(nc6cc(C)ccn65)c4c3C2=O)NC(=O)C(C)=CC=C[C@H](C)[C@H](O)[C@@H](C)[C@@H](O)[C@@H](C)[C@H](OC(C)=O)[C@H]1C | 3.34% | -2.46 |  | -2.96% | -4.51 |  |  | inactive | inactive |  | inactive |  | inactive |  |  |  |  |  |  | 
O=C1Nc2ccc(I)cc2C1=Cc1cc(Br)c(O)c(Br)c1 |  | 4.95 |  | 8.65% | -9.84 |  |  | inactive | inactive | inactive | inactive |  |  | inactive |  |  |  | inactive |  | 
COc1cc(CNC(=O)CCCCC=CC(C)C)ccc1O | -19.8% | 3.92 |  | -24.7% |  |  |  | inactive | inactive | inactive |  |  |  | inactive |  |  |  |  |  | 10.5 µM (active)
